According to PubChem BioAssay (NCI):
Where “and” joins values, the source holds several entries; their conditions need not be identical. Equal values may be shown once. About 83,000 compounds went through this panel and 20% of them were active in at least one assay; those are over-represented in the sample as a whole.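 Method: cells in 96-well plates; compound added at one concentration; 48 h incubation; percent growth measured; values under 10 scored active.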 A number with no mark means an inactive call. Calls of active or inactive are those of the source.

The compounds below were run on MDA-MB-468 breast (assay: NCI-60 one-dose screen, 48 h (100 = growth as untreated, 0 = no growth, -100 = all killed)). Details: 10 µM unless noted.
In the case of `CC(O)c1cc2ccccc2c(=O)o1` (stereo not given), the growth is reported as 98.7%. With `CC(C)NCC(O)c1ccc(O)c(O)c1` (stereo not given) the growth was 89.3% and 104% and 97.9%. For `O=S(=O)(Nc1cc(Br)c(O)c2ccccc12)c1ccc(F)cc1`, the growth was -48.5% (active). `[B-][N+](CC)(CC)c1ccccc1` showed a growth of 104%. `COc1ccc(C2CC(=O)c3c(O)cc(OC4OC(COC5OC(C)C(O)C(O)C5O)C(O)C(O)C4O)cc3O2)cc1O` (stereo not given) gave a growth of 96.9%. Compound `N=c1c(S(=O)(=O)c2ccccc2)cc2c(=O)n3ccccc3nc2n1C1CCCC1` has a growth of 88.1%. Work on `Cc1ccc(Nc2c(C(N)=O)cnc3ccc(-c4csc(N)n4)cc23)cc1` yielded a growth of 83.9%. `O=S(=O)(Nc1ccccn1)c1ccc(N=Nc2ccc(O)c3ncccc23)cc1` was tested, and the growth was 4.46% (active). In the case of `c1csc(-c2cn3nc(-c4c[nH]c5ccccc45)sc3n2)c1`, the growth is reported as 19.4%. For `Cc1c2c(c(C)c3c1oc1cc(O)ccc13)C(=O)N(CCN1CCCCC1)C2=O`, the growth was 100%. Compound `CCN(CC)CCNC(=O)C(F)(F)C(F)(F)C(F)(F)F` has a growth of 105%. With `O=C(Nc1cccc(Cl)c1)Nc1cc(C(F)(F)F)ccc1Cl` the growth was 1.29% (active). `COc1nccc2cc3c(=O)n4c(cc5ccccc54)c(=O)n3c12` was tested, and the growth was 89.4%. In the case of `COc1c(N2CC3CCCN(C(C)=O)C3C2)c(F)cc2c(=O)c(C(=O)N[C@H]3C(O)[C@@H](O)C(CO)O[C@H]3O)cn(C3CC3)c12` (stereo not given in full), the growth is reported as 98%. Work on `CCOC(=O)CN1/C(=N/c2sc3c(c2C(=O)OCC)CCN(C(=O)OCC)C3)SC(=O)/C1=C\C(=O)OC` yielded a growth of 79.6%.
